Results on 40 compounds are retold here after PubChem BioAssay (Tox21).

Structures are written as SMILES. Several values for one entry are separate records, joined by “and”; a condition that tells them apart may be missing. Equal entries are not always repeated. Results filed as inconclusive are left out. Where a call stands in place of a potency, no number is given. A structure can be active in one record and inactive in another. Activity calls are given as the source filed them. Calls follow the shape of the dose curve; as a rule, active = well fitted activation curve with a large enough effect in the signal ratio in the repeat runs, with a control signal flat (not every such curve was filed as active); inconclusive = weak or mixed curves; inactive = flat fitted curve, though single readings scatter; the % refers to the signal ratio.
Potency is read from the fitted curve at half-maximal effect.

The experiment in a line: qHTS assay for small molecule activators of the heat shock response signaling pathway (AID 743210). Particulars: HeLa HSE-bla reporter, beta-lactamase ratio, 5 h; series mostly up to 62.6 µM; activation: at the top concentration. From the text:
U.S. Tox21 Program National Center for Advancing Translational Sciences [NCATS] NIH Chemical Genomics Center [NCGC] U.S. Environmental Protection Agency [EPA] National Institutes of Environmental Health Sciences [NIEHS] National Toxicology Program [NTP] U.S. Food and Drug Administration [FDA] Tox21 Assay Overview: Various chemicals, environmental and physiological stress conditions may lead to the activation of heat shock response/ unfolded protein response (HSR/UPR). There are three heat shock transcription factors (HSFs) (HSF-1, -2, and -4) mediating transcriptional regulation of the human HSR. To identify the compounds that activate HSR signaling, HSE-bla HeLa cell line (Invitrogen, Carlsbad, CA, USA) containing a beta-lactamase reporter gene under the control of the heat shock response elements was used to screen the Tox21 10K compound library.
Tox21 Assay Protocol Summary: The CellSensor HSE-bla HeLa cells (Invitrogen, Carlsbad, CA, USA) were dispensed at 1500 cells/6uL/well into 1536-well black wall/clear bottom plates using a Multidrop combi (Thermo Fisher Scientific, Waltham, MA) dispenser. After the assay plates were incubated at 37 C and 5% CO2 overnight, 23 nL of compounds dissolved in DMSO, positive controls or DMSO only was transferred to the assay plate by a Pintool station (Kalypsys, San Diego, CA). The plates were incubated at 37 C for 5 h. After 1 uL of LiveBLAzerTM B/G FRET substrate was added using a Flying Reagent Dispenser (Beckman Coulter, Indianapolis, IN, USA), the plates were incubated at room temperature for 2.5 h, and fluorescence intensity was measured by an Envision plate reader (PerkinElmer, Shelton, CT).
In general terms: In qHTS, concentration-response curves come from the screen itself.
Consider `COP(=S)(OC)Oc1cc(Cl)c(Cl)cc1Cl`, for which the Potency entry is “inactive”.
With `Cc1c(COC(=O)[C@@H]2[C@H](/C=C(\Cl)C(F)(F)F)C2(C)C)cccc1-c1ccccc1`, the “activation” value was 1.18% (inactive).
For `Nn1cnnc1`, the Potency result is “inactive”.
Take `C#C[C@]1(O)CC[C@H]2[C@@H]3CCC4=CC(=O)CC[C@]4(C)[C@H]3CC[C@@]21C`: the Potency entry is “inactive”.
For the compound `NNC(=S)NN`, the Potency was 1.79 µM (active) and 4.36 µM (active).
On to `CCOc1cc(Oc2ccc(C(F)(F)F)cc2Cl)ccc1[N+](=O)[O-]`, for which the “activation” value is 0.132% (inactive).
Regarding `ClC1C(Cl)C(Cl)C(Cl)C(Cl)C1Cl` (stereo not given), the Potency result was “inactive”.
On the same count and under the same terms, in the case of `C=CC(=O)OCCO` it was “inactive”.
In the case of `C=C(C)[C@H]1Cc2c(ccc3c2O[C@@H]2COc4cc(OC)c(OC)cc4[C@@H]2C3=O)O1`, the “activation” value is 1.57% (inactive).
With `O=S(=O)(Oc1ccc(Cl)cc1)c1ccc(Cl)cc1`, the Potency result was “inactive”.
For `CCCCCCOC(=O)c1ccccc1C(=O)OCCCCCC`, the Potency result was “inactive”.
With `Oc1cc(Cl)ccc1Cl`, the Potency entry was “inactive”.
As for `CCCCN(CCCC)N=O`, the Potency entry was “inactive”.
In the case of `COP(=O)(OC)OC`, the Potency result was “inactive”.
As to `Cc1cc(Cl)ccc1OCCCC(=O)O`, the Potency entry was “inactive”.
Turning to `N#CCCCl`, the Potency entry was “inactive”.
As for `Clc1nc(Cl)nc(Cl)n1`, the “activation” value was 0.93% (inactive).
As to `Oc1cc(Cl)c(Cl)cc1Cl`, the Potency entry is “inactive”.
As for `C[C@]12CCC(=O)C(O)=C1CC[C@@H]1[C@@H]2CC[C@]2(C)C(=O)CC[C@@H]12`, the Potency result was “inactive”.
On the same count and under the same terms, under `Brc1ccc(Oc2cc(Br)c(Br)cc2Br)c(Br)c1` stands “inactive”; under `CCCCC(CC)COC(=O)c1ccc(C(=O)OCC(CC)CCCC)c(C(=O)OCC(CC)CCCC)c1` (stereo not given), “inactive”; under `O=[N+]([O-])c1cccc2ccccc12`, “inactive”.
For `Nc1cccnc1`, the Potency entry is “inactive”.
For `COc1ccc(C(CN(C)C)C2(O)CCCCC2)cc1` (stereo not given), the Potency result is “inactive”.
Regarding `CC(C)C(=O)OCC(C)(C)C(OC(=O)C(C)C)C(C)C` (stereo not given), the “activation” value was -0.441% (inactive).
In the case of `Cc1ccc(OP(=O)(Oc2ccc(C)cc2)Oc2ccc(C)cc2)cc1`, the Potency result was “inactive”.
In the case of `CCN(CC)C(=O)/C(Cl)=C(\C)OP(=O)(OC)OC`, the Potency entry was “inactive”.
As to `c1ccc(P(c2ccccc2)c2ccccc2)cc1`, the Potency entry is “inactive and 3.34 µM (active)”.
With `CC(O)CCO` (stereo not given), the Potency entry is “inactive”.
Still for that read-out and setting: in the case of `COc1ccc(C=O)cc1` it was “inactive”; in that of `Nc1ccc(-c2ccccc2)cc1`, “inactive”; in that of `O=C1C=CC(=O)C=C1`, “inactive”.
As for `C=C(C)C(=O)OCC1CO1` (stereo not given), the “activation” value is -0.948% (inactive).
For the compound `CCC(C)(C)c1ccc(O)cc1`, the Potency entry is “inactive”.
For `N[C@@H](Cc1ccc(N(CCCl)CCCl)cc1)C(=O)O`, the Potency entry is “inactive”.
As for `O=P(Oc1ccccc1)(Oc1ccccc1)Oc1ccccc1`, the “activation” value is 2.61% (inactive).
In the case of `CCC(C)c1cc([N+](=O)[O-])cc([N+](=O)[O-])c1O` (stereo not given), the Potency result is “inactive”.
As to `c1nc[nH]n1`, the Potency entry is “inactive”.
For the compound `N#CC(Br)Br`, the Potency entry is “inactive”.
In the case of `CCC(C)c1ccc(O)cc1` (stereo not given), the Potency result is “inactive”.
